Holding throughout (test): DAPPL (digital affinity profiling via proximity ligation, sequencing); 10 mM Tris-HCl pH 7.5, 50 mM NaCl, 1 mM DTT, 4% glycerol, room temperature, 30 min; GST-TFs on glutathione beads, 16-mer random dsDNA library, 0.1% formaldehyde crosslink after washing; high values mean tight binding
The target in one experiment is T1, FLI1 (Homo sapiens, UniProt Q01543 1-452).
T1 sequence: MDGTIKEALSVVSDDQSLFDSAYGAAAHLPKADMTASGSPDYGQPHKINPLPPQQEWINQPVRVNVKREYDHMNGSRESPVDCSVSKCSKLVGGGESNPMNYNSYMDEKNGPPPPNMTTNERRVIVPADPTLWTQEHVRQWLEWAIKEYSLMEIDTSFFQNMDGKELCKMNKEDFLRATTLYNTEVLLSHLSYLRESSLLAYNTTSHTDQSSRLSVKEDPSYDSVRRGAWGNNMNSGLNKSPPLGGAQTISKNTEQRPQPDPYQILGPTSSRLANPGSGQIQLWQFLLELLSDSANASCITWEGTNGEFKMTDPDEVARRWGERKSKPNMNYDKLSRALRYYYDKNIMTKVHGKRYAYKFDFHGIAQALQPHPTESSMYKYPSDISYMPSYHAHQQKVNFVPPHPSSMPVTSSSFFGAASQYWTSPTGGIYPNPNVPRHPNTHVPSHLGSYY
The note with it: protein: recombinant; tags: N-terminal GST; dsDNA, one strand shown. An outline of the steps:
(§1)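 After expression in yeast as GST fusions, human transcription factors were bound to glutathione beads, DNA-barcoded and mixed with a tag-only sample. The pools were incubated with 200 nmole of a 16-mer random double-stranded DNA library in Tris/NaCl/DTT/glycerol buffer (30 min, room temperature), washed and crosslinked with 0.1% formaldehyde. Proximity ligation with BsaI/T4 ligase ran for 1 h at 37 °C, before PCR amplification and sequencing on an Illumina NextSeq500. Binding signal is a hexamer's read frequency for a factor divided by its frequency for the tag-only sample.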

For another experiment, the target named is T2, ELK1 (Homo sapiens, UniProt P19419 1-428).
T2 sequence: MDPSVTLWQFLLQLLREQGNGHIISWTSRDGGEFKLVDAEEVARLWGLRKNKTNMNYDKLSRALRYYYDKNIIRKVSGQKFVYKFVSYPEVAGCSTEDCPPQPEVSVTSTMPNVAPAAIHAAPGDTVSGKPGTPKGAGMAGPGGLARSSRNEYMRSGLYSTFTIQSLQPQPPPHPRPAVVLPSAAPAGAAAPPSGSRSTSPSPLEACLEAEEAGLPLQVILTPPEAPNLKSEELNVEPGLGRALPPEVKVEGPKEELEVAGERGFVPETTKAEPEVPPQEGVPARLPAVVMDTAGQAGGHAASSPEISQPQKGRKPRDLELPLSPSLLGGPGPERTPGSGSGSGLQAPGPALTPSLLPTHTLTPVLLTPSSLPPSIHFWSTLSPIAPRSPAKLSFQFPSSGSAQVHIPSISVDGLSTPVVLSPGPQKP
The following applies: protein: recombinant; tags: N-terminal GST; dsDNA, one strand shown. An outline of the steps:
as §1

Another experiment concerns the target T3, GABPA (Homo sapiens, UniProt Q06546 1-454).
T3 sequence: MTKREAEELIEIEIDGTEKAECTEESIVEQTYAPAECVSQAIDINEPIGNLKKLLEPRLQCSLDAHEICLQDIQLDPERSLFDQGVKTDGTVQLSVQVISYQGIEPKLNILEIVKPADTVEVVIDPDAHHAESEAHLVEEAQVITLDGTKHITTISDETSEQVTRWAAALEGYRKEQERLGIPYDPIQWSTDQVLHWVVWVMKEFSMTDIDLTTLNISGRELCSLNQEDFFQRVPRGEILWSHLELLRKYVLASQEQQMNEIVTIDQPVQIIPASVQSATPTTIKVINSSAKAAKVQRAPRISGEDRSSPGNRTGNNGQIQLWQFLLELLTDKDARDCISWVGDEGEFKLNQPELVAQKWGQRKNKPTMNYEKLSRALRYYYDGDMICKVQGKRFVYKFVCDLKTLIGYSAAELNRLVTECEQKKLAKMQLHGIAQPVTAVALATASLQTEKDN
The note with it: protein: recombinant; tags: N-terminal GST; dsDNA, one strand shown. An outline of the steps: as §1

For the next experiment, the target named is T4, ERG (Homo sapiens, UniProt P11308 1-479).
T4 sequence: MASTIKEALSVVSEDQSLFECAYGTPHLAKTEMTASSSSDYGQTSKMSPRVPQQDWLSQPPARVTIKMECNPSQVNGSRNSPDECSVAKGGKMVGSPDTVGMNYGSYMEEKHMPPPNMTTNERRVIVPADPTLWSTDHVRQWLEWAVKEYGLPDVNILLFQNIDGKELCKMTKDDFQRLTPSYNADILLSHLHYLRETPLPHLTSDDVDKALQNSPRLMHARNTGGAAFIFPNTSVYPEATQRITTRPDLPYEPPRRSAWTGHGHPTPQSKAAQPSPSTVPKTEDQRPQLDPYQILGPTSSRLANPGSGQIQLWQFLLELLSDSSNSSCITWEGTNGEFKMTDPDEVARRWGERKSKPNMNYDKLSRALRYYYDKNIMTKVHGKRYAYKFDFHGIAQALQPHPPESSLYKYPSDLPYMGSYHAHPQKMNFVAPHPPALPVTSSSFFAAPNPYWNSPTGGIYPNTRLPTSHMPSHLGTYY
The note with it: protein: recombinant; tags: N-terminal GST; dsDNA, one strand shown. Put shortly:
as §1

The target of the next experiment is ELF1 (Homo sapiens, UniProt P32519 1-619). The note with it: protein: recombinant; tags: N-terminal GST; dsDNA, one strand shown. An outline of the steps:
as §1

Another experiment deals with T5, EHF (Homo sapiens, UniProt Q9NZC4 1-300).
T5 sequence: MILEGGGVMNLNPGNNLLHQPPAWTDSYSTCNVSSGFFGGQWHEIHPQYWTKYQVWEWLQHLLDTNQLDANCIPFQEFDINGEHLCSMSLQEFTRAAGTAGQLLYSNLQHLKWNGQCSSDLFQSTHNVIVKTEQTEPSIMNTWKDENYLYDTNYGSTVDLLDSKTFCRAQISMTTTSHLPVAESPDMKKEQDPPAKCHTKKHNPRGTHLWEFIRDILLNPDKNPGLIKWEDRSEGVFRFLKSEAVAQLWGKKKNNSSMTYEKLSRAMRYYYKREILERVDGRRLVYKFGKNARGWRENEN
The note with it: protein: recombinant; tags: N-terminal GST; dsDNA, one strand shown. An outline of the steps: as §1

Another experiment deals with SPI1 (Homo sapiens, UniProt P17947 1-270). The following applies: protein: recombinant; tags: N-terminal GST; dsDNA, one strand shown. An outline of the steps:
as §1

The next experiment concerns the target SPIB (Homo sapiens, UniProt Q01892 1-262). The note with it: protein: recombinant; tags: N-terminal GST; dsDNA, one strand shown. An outline of the steps: as §1
In a further experiment the target is T6, ELK3 (Homo sapiens, UniProt P41970 1-407).
T6 sequence: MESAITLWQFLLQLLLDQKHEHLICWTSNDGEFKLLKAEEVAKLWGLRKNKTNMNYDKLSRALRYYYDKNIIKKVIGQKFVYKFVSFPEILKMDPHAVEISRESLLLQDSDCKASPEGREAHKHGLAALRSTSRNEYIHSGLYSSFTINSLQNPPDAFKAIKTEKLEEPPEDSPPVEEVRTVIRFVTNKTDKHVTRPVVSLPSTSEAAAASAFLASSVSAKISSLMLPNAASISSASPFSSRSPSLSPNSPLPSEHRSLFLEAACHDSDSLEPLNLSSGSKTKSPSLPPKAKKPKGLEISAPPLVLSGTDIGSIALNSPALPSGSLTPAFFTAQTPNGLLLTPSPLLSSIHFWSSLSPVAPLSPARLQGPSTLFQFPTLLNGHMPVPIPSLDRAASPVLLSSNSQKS
The note with it: protein: recombinant; tags: N-terminal GST; dsDNA, one strand shown. An outline of the steps:
as §1

In another experiment the target is T7, FEV (Homo sapiens, UniProt Q99581 1-238).
T7 sequence: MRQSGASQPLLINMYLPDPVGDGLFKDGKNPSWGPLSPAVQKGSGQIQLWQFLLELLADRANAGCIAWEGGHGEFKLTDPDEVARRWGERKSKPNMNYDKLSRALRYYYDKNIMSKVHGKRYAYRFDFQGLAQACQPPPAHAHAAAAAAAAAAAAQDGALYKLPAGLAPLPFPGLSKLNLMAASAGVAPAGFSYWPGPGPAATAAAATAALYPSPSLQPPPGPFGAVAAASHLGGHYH
The note with it: protein: recombinant; tags: N-terminal GST; dsDNA, one strand shown. Put shortly: as §1

Another experiment has as its target ETV5 (Homo sapiens, UniProt P41161 1-510). The following applies: protein: recombinant; tags: N-terminal GST; dsDNA, one strand shown. An outline of the steps:
as §1

For a further experiment, the target named is HSF1 (Homo sapiens, UniProt Q00613 1-529). The following applies: protein: recombinant; tags: N-terminal GST; chain copies: 3; dsDNA, one strand shown. An outline of the steps: as §1
Sequence of HSF1 (Q00613 whole entry): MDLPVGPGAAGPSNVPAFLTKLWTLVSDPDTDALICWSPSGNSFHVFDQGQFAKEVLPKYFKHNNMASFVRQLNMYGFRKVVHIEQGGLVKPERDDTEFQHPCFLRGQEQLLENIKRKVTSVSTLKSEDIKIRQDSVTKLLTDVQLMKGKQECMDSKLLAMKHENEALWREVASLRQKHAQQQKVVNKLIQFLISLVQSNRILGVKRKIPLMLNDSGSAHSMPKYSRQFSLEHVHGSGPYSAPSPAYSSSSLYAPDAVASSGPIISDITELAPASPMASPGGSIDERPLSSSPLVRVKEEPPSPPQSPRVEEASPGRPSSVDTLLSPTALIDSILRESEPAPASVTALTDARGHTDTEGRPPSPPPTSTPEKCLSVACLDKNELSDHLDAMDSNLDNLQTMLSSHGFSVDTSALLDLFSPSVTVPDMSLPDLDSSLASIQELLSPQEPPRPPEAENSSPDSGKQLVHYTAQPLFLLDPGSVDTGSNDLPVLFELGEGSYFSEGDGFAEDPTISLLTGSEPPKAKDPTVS
Another experiment has as its target T8, SPIC (Homo sapiens, UniProt Q8N5J4 1-248).
T8 sequence: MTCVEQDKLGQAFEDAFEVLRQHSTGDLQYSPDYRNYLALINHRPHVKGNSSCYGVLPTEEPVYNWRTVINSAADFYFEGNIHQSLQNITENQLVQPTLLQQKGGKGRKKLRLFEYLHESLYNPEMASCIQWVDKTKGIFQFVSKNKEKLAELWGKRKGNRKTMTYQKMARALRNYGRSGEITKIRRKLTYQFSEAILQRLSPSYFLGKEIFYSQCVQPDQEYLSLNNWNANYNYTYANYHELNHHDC
The following applies: protein: recombinant; tags: N-terminal GST; dsDNA, one strand shown. An outline of the steps:
as §1

The target of the next experiment is ELF4 (Homo sapiens, UniProt Q99607 1-663). The following applies: protein: recombinant; tags: N-terminal GST; dsDNA, one strand shown. Put shortly: as §1
Sequence of ELF4 (Q99607 whole entry): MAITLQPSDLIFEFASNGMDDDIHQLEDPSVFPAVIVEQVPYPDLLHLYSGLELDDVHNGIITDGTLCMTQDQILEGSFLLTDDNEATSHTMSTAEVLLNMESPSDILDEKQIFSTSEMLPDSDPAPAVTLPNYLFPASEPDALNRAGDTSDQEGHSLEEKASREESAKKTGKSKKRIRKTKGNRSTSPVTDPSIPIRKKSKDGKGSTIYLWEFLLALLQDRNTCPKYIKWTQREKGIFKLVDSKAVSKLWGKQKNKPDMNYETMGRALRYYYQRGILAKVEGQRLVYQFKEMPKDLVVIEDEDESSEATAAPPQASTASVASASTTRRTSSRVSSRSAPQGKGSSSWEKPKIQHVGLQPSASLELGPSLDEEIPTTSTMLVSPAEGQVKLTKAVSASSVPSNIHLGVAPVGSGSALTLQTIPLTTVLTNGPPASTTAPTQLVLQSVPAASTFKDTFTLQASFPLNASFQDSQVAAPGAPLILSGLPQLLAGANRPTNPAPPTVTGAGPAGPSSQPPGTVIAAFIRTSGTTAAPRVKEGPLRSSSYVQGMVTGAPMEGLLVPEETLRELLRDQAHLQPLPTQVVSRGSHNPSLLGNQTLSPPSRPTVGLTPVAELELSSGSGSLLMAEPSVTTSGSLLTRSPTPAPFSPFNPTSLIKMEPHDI
The next experiment addresses T9, ELK4 (Homo sapiens, UniProt P28324-2 1-405).
T9 sequence: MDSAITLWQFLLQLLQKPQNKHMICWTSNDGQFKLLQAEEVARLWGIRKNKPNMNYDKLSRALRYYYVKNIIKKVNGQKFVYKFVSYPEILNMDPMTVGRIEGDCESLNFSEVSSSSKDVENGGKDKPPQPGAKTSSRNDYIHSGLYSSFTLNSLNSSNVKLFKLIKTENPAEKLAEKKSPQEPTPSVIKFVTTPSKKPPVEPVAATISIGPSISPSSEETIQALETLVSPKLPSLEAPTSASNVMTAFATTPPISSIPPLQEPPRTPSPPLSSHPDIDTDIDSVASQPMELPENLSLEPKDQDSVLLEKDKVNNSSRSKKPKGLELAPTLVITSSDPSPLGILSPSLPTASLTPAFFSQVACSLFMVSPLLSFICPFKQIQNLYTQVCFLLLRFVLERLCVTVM
The note with it: protein: recombinant; tags: N-terminal GST; dsDNA, one strand shown. An outline of the steps:
as §1

The next experiment deals with T10, ETV2 (Homo sapiens, UniProt O00321 1-342).
T10 sequence: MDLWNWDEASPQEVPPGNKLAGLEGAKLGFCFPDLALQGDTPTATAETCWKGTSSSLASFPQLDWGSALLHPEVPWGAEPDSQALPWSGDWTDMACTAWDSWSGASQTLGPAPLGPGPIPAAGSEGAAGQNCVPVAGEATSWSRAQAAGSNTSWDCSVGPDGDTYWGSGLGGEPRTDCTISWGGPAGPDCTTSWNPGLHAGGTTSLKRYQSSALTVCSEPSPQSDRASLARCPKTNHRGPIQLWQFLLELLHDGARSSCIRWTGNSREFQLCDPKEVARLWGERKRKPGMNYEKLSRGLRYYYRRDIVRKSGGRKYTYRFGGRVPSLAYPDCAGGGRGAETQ
The note with it: protein: recombinant; tags: N-terminal GST; dsDNA, one strand shown. An outline of the steps: as §1

The target of a further experiment is T11, ELF3 (Homo sapiens, UniProt P78545 1-371).
T11 sequence: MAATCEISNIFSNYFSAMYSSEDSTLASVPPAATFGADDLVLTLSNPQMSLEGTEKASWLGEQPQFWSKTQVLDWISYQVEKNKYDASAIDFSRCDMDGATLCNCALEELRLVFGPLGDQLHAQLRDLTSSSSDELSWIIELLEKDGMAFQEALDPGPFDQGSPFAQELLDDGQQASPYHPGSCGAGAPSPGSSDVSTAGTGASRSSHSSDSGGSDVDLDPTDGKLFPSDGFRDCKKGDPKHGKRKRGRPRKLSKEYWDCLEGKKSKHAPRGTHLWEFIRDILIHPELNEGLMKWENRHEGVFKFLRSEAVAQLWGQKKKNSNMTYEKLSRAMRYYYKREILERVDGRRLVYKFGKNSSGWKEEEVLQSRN
The following applies: protein: recombinant; tags: N-terminal GST; dsDNA, one strand shown. An outline of the steps:
as §1

For a further experiment, the target named is ETV1 (Homo sapiens, UniProt P50549 1-477). The note with it: protein: recombinant; tags: N-terminal GST; dsDNA, one strand shown. Put shortly: as §1
Sequence of ETV1 (P50549 whole entry): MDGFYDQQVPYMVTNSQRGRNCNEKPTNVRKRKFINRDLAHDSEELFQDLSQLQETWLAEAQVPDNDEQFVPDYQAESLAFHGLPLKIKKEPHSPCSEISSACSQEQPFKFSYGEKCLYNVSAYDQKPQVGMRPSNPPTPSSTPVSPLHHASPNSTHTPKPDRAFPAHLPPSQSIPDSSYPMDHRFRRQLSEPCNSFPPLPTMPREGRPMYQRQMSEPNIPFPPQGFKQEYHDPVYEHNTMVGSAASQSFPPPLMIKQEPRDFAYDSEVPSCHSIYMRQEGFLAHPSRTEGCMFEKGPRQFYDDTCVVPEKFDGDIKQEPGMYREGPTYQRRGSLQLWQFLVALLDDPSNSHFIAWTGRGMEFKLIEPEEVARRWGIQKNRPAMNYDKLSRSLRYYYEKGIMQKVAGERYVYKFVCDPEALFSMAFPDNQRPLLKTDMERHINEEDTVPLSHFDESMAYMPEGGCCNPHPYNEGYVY

Sequence of ETV5 (P41161 whole entry): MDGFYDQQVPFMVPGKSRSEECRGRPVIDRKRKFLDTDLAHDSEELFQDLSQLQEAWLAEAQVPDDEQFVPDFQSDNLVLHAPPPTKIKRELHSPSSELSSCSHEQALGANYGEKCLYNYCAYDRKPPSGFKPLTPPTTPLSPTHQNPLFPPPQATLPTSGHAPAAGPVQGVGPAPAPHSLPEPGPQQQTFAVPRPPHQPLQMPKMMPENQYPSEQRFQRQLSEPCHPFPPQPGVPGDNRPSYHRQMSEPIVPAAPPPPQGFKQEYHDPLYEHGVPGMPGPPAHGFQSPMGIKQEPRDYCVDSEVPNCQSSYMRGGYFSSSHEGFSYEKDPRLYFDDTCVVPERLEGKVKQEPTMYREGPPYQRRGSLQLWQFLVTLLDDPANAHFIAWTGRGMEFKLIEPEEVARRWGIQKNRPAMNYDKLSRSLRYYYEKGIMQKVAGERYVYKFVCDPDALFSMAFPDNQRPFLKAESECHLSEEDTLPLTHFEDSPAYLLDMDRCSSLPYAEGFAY
Sequence of ELF1 (P32519 whole entry): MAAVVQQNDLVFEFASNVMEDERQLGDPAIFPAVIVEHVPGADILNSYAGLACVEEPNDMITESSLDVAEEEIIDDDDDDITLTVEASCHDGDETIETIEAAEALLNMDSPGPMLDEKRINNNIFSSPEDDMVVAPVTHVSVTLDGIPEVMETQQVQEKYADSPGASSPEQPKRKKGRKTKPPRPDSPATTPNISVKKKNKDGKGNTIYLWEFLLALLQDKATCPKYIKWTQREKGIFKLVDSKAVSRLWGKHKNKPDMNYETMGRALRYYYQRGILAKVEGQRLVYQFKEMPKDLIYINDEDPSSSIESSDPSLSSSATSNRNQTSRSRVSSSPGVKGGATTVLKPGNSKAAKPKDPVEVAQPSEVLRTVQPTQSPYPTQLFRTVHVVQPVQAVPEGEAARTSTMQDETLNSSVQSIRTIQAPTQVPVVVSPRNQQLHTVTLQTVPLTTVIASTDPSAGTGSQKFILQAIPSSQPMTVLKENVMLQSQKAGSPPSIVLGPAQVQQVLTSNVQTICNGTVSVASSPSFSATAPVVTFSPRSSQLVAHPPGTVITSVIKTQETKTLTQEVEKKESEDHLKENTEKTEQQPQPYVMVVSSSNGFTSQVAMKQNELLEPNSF
Sequence of SPIB (Q01892 whole entry): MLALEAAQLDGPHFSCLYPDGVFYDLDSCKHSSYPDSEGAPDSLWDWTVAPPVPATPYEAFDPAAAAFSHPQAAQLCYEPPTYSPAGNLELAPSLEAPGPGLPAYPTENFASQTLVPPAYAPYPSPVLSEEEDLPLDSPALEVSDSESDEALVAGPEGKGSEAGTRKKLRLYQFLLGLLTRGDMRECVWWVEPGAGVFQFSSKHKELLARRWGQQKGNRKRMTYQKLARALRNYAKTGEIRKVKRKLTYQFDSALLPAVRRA

With GCTATG, the binding signal in the experiment with FLI1 was 1.16 fold enrichment (6-mer frequency, TF over GST control); in the experiment with ELK1, 1.13 fold enrichment (6-mer frequency, TF over GST control); with GABPA, 1.26 fold enrichment (6-mer frequency, TF over GST control); with ERG, 1.11 fold enrichment (6-mer frequency, TF over GST control); in the experiment with ELF1, 1.22 fold enrichment (6-mer frequency, TF over GST control); in the experiment with EHF it was 1.21 fold enrichment (6-mer frequency, TF over GST control). The binding signal in the experiment with SPI1 is 1.13 fold enrichment (6-mer frequency, TF over GST control); in the experiment with SPIB it was 1.31 fold enrichment (6-mer frequency, TF over GST control); with ELK3, 1.15 fold enrichment (6-mer frequency, TF over GST control); in the experiment with FEV, 1.15 fold enrichment (6-mer frequency, TF over GST control); in the experiment with ETV5, 1.13 fold enrichment (6-mer frequency, TF over GST control); with HSF1 it was 1.07 fold enrichment (6-mer frequency, TF over GST control). Moreover, the binding signal was 1.22 fold enrichment (6-mer frequency, TF over GST control) with SPIC; 1.08 fold enrichment (6-mer frequency, TF over GST control) with ELF4; 1.15 fold enrichment (6-mer frequency, TF over GST control) in the experiment with ELK4; 1.38 fold enrichment (6-mer frequency, TF over GST control) with ETV2; 1.18 fold enrichment (6-mer frequency, TF over GST control) with ELF3; 1.17 fold enrichment (6-mer frequency, TF over GST control) with ETV1.

Source of the values: paper PMC7862700, “An all-to-all approach to the identification of sequence-specific readers for epigenetic DNA modifications on cytosine”.
